{"source": "the supplement of paper PMC8728848", "experiment_in_all_cases": "glycan array binding signal (z-score within array); higher = stronger binding", "settings_in_all_cases": "glycan notation: IUPAC condensed, linker removed", "key": {"[1]": {"target": "Fuc(a1-2)Gal(b1-3)GalNAc(b1-3)Gal(a1-4)Gal(b1-4)Glc", "how_it_was_run": "(§1)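 The binding signal is a Z-score computed within each array and averaged over linkers. Arrays of the same protein sequence at different concentrations or buffers were also averaged together. Data originate from 3228 arrays in the Consortium for Functional Glycomics database, kept only where the protein sequence was available.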"}, "[2]": {"target": "Fuc(a1-2)Gal(b1-4)GlcNAc", "how_it_was_run": "as §1"}, "[3]": {"target": "Fuc(a1-2)Gal(b1-4)GlcNAc(b1-3)Gal(b1-4)GlcNAc", "how_it_was_run": "as §1"}, "[4]": {"target": "Fuc(a1-2)[Gal(a1-3)]Gal(b1-4)Glc", "how_it_was_run": "as §1"}, "[5]": {"target": "Fuc(a1-2)[Gal(a1-4)]Gal(b1-4)GlcNAc", "how_it_was_run": "as §1"}, "[6]": {"target": "Fuc(a1-2)[GalNAc(a1-3)]Gal(b1-4)GlcNAc", "how_it_was_run": "as §1"}, "[7]": {"target": "Fuc(a1-3)[Gal(b1-4)]GlcNAc(b1-2)Man(a1-6)[Gal(b1-4)GlcNAc(b1-2)Man(a1-3)]Man(b1-4)GlcNAc(b1-4)GlcNAc", "how_it_was_run": "as §1"}, "[8]": {"target": "Fuc(a1-3)[Gal3S(b1-4)]GlcNAc6S", "how_it_was_run": "as §1"}, "[9]": {"target": "Gal(b1-3)Gal(b1-4)GlcNAc", "how_it_was_run": "as §1"}, "[10]": {"target": "Gal(b1-4)Glc6S", "how_it_was_run": "as §1"}, "[11]": {"target": "Gal(b1-4)GlcNAc(b1-2)Man(a1-3)[Gal(b1-4)GlcNAc(b1-2)Man(a1-6)]Man(b1-4)GlcNAc(b1-4)GlcNAc", "how_it_was_run": "as §1"}, "[12]": {"target": "Gal(b1-4)GlcNAc(b1-3)[Gal(b1-4)GlcNAc(b1-6)]Gal(b1-4)GlcNAc", "how_it_was_run": "as §1"}, "[13]": {"target": "Gal(b1-4)GlcNAc(b1-6)[Gal(b1-3)]GalNAc", "how_it_was_run": "as §1"}, "[14]": {"target": "Gal3S(b1-4)[Fuc(a1-3)]Glc", "how_it_was_run": "as §1"}, "[15]": {"target": "Gal3S6S(b1-4)GlcNAc6S", "how_it_was_run": "as §1"}, "[16]": {"target": "GlcNAc(b1-3)GalNAc", "how_it_was_run": "as §1"}, "[17]": {"target": "GlcNAc(b1-3)[GlcNAc(b1-4)][GlcNAc(b1-6)]GlcNAc", "how_it_was_run": "as §1"}, "[18]": {"target": "Man(a1-2)Man(a1-3)[Man(a1-2)Man(a1-6)]Man", "how_it_was_run": "as §1"}, "[19]": {"target": "Neu5Ac(a2-3)Gal(b1-4)GlcNAc(b1-3)Gal(b1-4)[Fuc(a1-3)]GlcNAc", "how_it_was_run": "as §1"}, "[20]": {"target": "Neu5Ac(a2-8)Neu5Ac(a2-8)Neu5Ac", "how_it_was_run": "as §1"}}, "note": "Many of the other results were omitted from the sample, so the strongest signals are more common in it than they were."}
{"binder": "MCI4 (Toxoplasma gondii), Q9XZH7 (protein) MRASLPVHLVVCTQLSAVWFGVAKAHGGHRLEPHVPGFLQGFTDITPAGDDVSANVTSSEPAKLDLSCVHSDNKGSRAPTIGEPVPDVSLEQCAAQCKAVDGCTHFTYNDDSKMCHVKEGKPDLYDLTGGKTASRSCDRSCFEQHVSYEGAPDVMTAMVTSQSADCQAACAADPSCEIFTYNEHDQKCTFKGRGFSAFKERGVLGVTSGPKQFCDEGGKLTQEEMEDQISGCIQLSDVGSMTADLEEPMEADSVGACMERCRCDGRCTHFTFNDNTRMCYLKGDKMQLYSSPGDRTGPKSCDSSCFSNGVSYVDDPATDVETVFEISHPIYCQVICAANPLCTVFQWYASEAKCVVKRKGFYKHRKTGVTGVTVGPREFCDFGGSIRDREEADAVGSDDGLNAEATMANSPDFHDEVECVHTGNIGSKAQTIGEVKRASSLSECRARCQAEKECSHYTYNVKSGLCYPKRGKPQFYKYLGDMTGSRTCDTSCLRRGVDYSQGPEVGKPWYSTLPTDCQVACDAEDACLVFTWDSATSRCYLIGSGFSAHRRNDVDGVVSGPYTFCDNGENLQVLEAKDTE", "values": [{"measurement": "glycan array binding signal (z-score)", "setting": "[1]", "result": -0.22}, {"measurement": "glycan array binding signal (z-score)", "setting": "[2]", "result": -0.204}, {"measurement": "glycan array binding signal (z-score)", "setting": "[3]", "result": -0.214}, {"measurement": "glycan array binding signal (z-score)", "setting": "[4]", "result": -0.206}, {"measurement": "glycan array binding signal (z-score)", "setting": "[5]", "result": -0.203}, {"measurement": "glycan array binding signal (z-score)", "setting": "[6]", "result": -0.21}, {"measurement": "glycan array binding signal (z-score)", "setting": "[7]", "result": -0.201}, {"measurement": "glycan array binding signal (z-score)", "setting": "[8]", "result": -0.225}, {"measurement": "glycan array binding signal (z-score)", "setting": "[9]", "result": 5.93}, {"measurement": "glycan array binding signal (z-score)", "setting": "[10]", "result": 5.04}, {"measurement": "glycan array binding signal (z-score)", "setting": "[11]", "result": 4.68}, {"measurement": "glycan array binding signal (z-score)", "setting": "[12]", "result": 7.5}, {"measurement": "glycan array binding signal (z-score)", "setting": "[13]", "result": 5.16}, {"measurement": "glycan array binding signal (z-score)", "setting": "[14]", "result": -0.213}, {"measurement": "glycan array binding signal (z-score)", "setting": "[15]", "result": -0.228}, {"measurement": "glycan array binding signal (z-score)", "setting": "[16]", "result": -0.203}, {"measurement": "glycan array binding signal (z-score)", "setting": "[17]", "result": -0.202}, {"measurement": "glycan array binding signal (z-score)", "setting": "[18]", "result": -0.213}, {"measurement": "glycan array binding signal (z-score)", "setting": "[19]", "result": -0.217}, {"measurement": "glycan array binding signal (z-score)", "setting": "[20]", "result": -0.217}]}
